From PubChem BioAssay
Compounds with a hit are over-represented: about 8.2% of the library has one in this group of screens.
KB-3-1 cytotox = KB-3-1 parental cell cytotoxicity; 1.4% of 400,000 active; Potency, µM (top dose mostly 46.1 µM), hits mostly cytotoxic; KB-3-1 viability, CellTiter-Glo ATP luminescence, 72 h; further: nearly all actives have a fitted effect of over 60% in size
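Screening of KB-3-1 cells (DMEM, 10% FBS, phenol-red free) ran from lowest to highest compound concentration; after 72 h at 37 °C viability was read luminescently and curves fitted.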
ELG1 DNA repair = blocks ELG1-dependent DNA repair in HEK293T cells. Potency, µM (top dose mostly 46.1 µM), usual class: inhibitors. 2.3% of 330,000 active. HEK293T ELG1-luciferase reporter, luminescence, 16 h; DNA damage induced by 5-fluorouridine. AID 504467; further: nearly all actives have a fitted effect of over 55% in size
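Luminescence from the luciferase reporter, measured 30 min after ONE-Glo reagent at room temperature, was the read-out. Beforehand, 2,000 cells per well were exposed for 16 hr at 37 °C to 5-fluorouridine together with compound or vehicle.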
MCF10A rereplic = inducers of DNA re-replication in MCF 10A breast cells | Potency, µM (series often up to 46.1 µM), hits mostly activators | MCF 10A DNA re-replication, Hoechst nuclear intensity, 48 h | 2.9% of 350,000 active; further: nearly all actives have a fitted effect of over 50% in size
SW480 rereplic = DNA re-replication induction in SW480 cells; SW480 DNA re-replication, Hoechst DNA content imaging, 48 h; 1.8% of 340,000 active; Potency, µM (top dose mostly 46.1 µM), most hits filed as activators; AID 624297; further: nearly all actives have a fitted effect of over 55% in size
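250 cells/well; 23 nL cpd via pin tool; 48 hr, 37 C, 5% CO2; Hoechst 40 min; imager read of total nuclear intensity, ex 405/em 500-530 nm.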
KB-V1 cytotox = kills drug-selected multidrug resistant KB-V1 cells; Potency, µM (doses to about 46.1 µM), usual class: cytotoxic; AID 1347076; 3.4% of 400,000 active; KB-V1 MDR cells viability, CellTiter-Glo, 72 h; further: nearly all actives have a fitted effect of over 60% in size
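Following 72 h at 37 degrees C with compound, KB-V1 cell viability was read by CellTiter-Glo luminescence, medium being phenol-red-free DMEM plus 10% FBS; concentration-response parameters came from normalized, curve-fitted qHTS data.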
Hits are given with their value; ! = a repeat was not active. The call rests on the fitted dose curve; in most records, active means well fitted curve in the direction sought with a large enough effect; inconclusive means small, poorly fitted or top-dose-only effect, or another doubt; inactive means no such curve, though single readings can be large; an effect the other way counts as inactive or inconclusive.

For CC1(C(=O)NS(=O)(=O)c2ccc(Cl)cc2)CCN1C(=O)CC1CC1 (stereo unspecified) the results were KB-3-1 cytotox inactive and KB-V1 cytotox inactive.
Screening Fc1ccc(Nc2nc(NCc3ccco3)c3ccccc3n2)cc1 returned KB-3-1 cytotox inconclusive, ELG1 DNA repair 23µM, MCF10A rereplic inconclusive, SW480 rereplic inconclusive and KB-V1 cytotox 18µM.
`COc1ccc(N(C(=O)c2cccnc2)S(=O)(=O)c2ccc3c4c(cccc24)C(=O)N3C)cc1` gave KB-3-1 cytotox inactive, ELG1 DNA repair inactive, MCF10A rereplic inconclusive, SW480 rereplic inactive and KB-V1 cytotox 16µM.
For C=CCN([C@@H](CC(C)C)C(=O)OC)S(=O)(=O)N(CC=C)[C@@H](CC(C)C)C(=O)OC the results were KB-3-1 cytotox inconclusive, ELG1 DNA repair inactive, MCF10A rereplic inactive, SW480 rereplic inactive and KB-V1 cytotox inconclusive.
Screening O=S1(=O)N=C(c2ccccc2)C=C(c2ccccc2)N1 returned KB-3-1 cytotox inactive, ELG1 DNA repair inactive, MCF10A rereplic inactive, SW480 rereplic inactive and KB-V1 cytotox inactive.
`CS(=O)(=O)c1ccc(N)c(SSc2cc(S(C)(=O)=O)ccc2N)c1` gave KB-3-1 cytotox inactive, ELG1 DNA repair inactive, MCF10A rereplic 3.7µM, SW480 rereplic inactive and KB-V1 cytotox inactive.
COc1ccc(-c2ccc(/C=C3/C(=N)N4C(C)=CSC4=NC3=O)o2)c([N+](=O)[O-])c1 was read as KB-3-1 cytotox inactive, ELG1 DNA repair inconclusive, MCF10A rereplic 21µM, SW480 rereplic inactive and KB-V1 cytotox inconclusive.
Screening COc1cccc(CNc2nc3cc(C(C)=C(C)C)sc3c(=O)n2C)c1 returned KB-3-1 cytotox inactive and KB-V1 cytotox inconclusive.
Screening COCCCNC(=O)CSc1nc(-c2cccc(F)c2)[nH]c1-c1ccccc1 returned KB-3-1 cytotox inactive and KB-V1 cytotox inactive.
CCOCCn1ccc2c(OCC(=O)Nc3cc(C(F)(F)F)ccc3Cl)cccc2c1=O was read as KB-3-1 cytotox inactive and KB-V1 cytotox inactive.
For CN(C)CCCCCCNc1nccc(N2CCN(C)CC2)n1 the results were KB-3-1 cytotox inconclusive and KB-V1 cytotox inactive.
For CC(Oc1ccccc1F)C(=O)Nc1ccc2ccccc2c1 (stereo unspecified) the results were KB-3-1 cytotox 11.6µM, ELG1 DNA repair inconclusive, MCF10A rereplic inconclusive, SW480 rereplic inactive and KB-V1 cytotox inconclusive.
`C/C(=N\NC(=O)Cc1csc(N2CCOCC2)n1)c1ccccc1` gave KB-3-1 cytotox inactive, ELG1 DNA repair inactive, MCF10A rereplic inactive, SW480 rereplic inactive and KB-V1 cytotox inactive.
CCOc1ccc(CN(C)C(=O)CCl)cc1 was read as KB-3-1 cytotox inconclusive, ELG1 DNA repair inactive, MCF10A rereplic inconclusive, SW480 rereplic 16µM and KB-V1 cytotox inconclusive.
`OCC[C@@H]1C[C@H](O)[C@@H](O)[C@]2(OCc3ccc(CO)cc32)O1` gave KB-3-1 cytotox inactive and KB-V1 cytotox inactive.
For CC(C)Cn1cnc2c(N)nc3ccccc3c21 the results were KB-3-1 cytotox inactive, ELG1 DNA repair inactive, MCF10A rereplic inconclusive, SW480 rereplic 0.581µM! and KB-V1 cytotox inconclusive.
`Cc1nc(NC(=O)c2ccccc2)sc1-c1csc(N)n1` gave KB-3-1 cytotox 3.7µM, ELG1 DNA repair inactive, MCF10A rereplic 16µM, SW480 rereplic inactive and KB-V1 cytotox inconclusive.
For NC(=S)N/N=C/c1ccccc1OCc1cccc(Cl)c1 the results were KB-3-1 cytotox 18.4µM, ELG1 DNA repair inactive, MCF10A rereplic inconclusive, SW480 rereplic inconclusive and KB-V1 cytotox inactive.
For CCCCNC(=O)C1(C)CCN1C(=O)c1cc2ccccc2s1 (stereo unspecified) the results were KB-3-1 cytotox inactive and KB-V1 cytotox inactive.
Oc1c(C(c2ccc(Cl)cc2)N2CCCC2)cc(Cl)c2cccnc12 (stereo unspecified) was read as KB-3-1 cytotox inactive, ELG1 DNA repair inconclusive, MCF10A rereplic inactive, SW480 rereplic inactive and KB-V1 cytotox inactive.
Screening CN(C)c1ccc(S(=O)(=O)NCC(=O)NCCOc2ccccc2F)cc1[N+](=O)[O-] returned KB-3-1 cytotox inactive, ELG1 DNA repair inactive, MCF10A rereplic inactive, SW480 rereplic inconclusive and KB-V1 cytotox inactive.
Screening CCCCOC(=O)CSC1=C(C#N)C(c2ccc3c(c2)OCO3)CC(=O)N1 (stereo unspecified) returned KB-3-1 cytotox inactive, ELG1 DNA repair inconclusive, MCF10A rereplic inactive, SW480 rereplic inactive and KB-V1 cytotox inactive.
`COc1cccc(-c2ccc(C#N)c(OC(=O)c3ccc(Cl)cc3)n2)c1` gave KB-3-1 cytotox inactive, ELG1 DNA repair inconclusive, MCF10A rereplic inactive, SW480 rereplic inactive and KB-V1 cytotox inactive.
